Screening data: PubChem, National Center for Advancing Translational Sciences (NCATS)
A selection: hits, their analogues and other compounds. The true share with any hit is near 5.8%.
SW480 rerep: A quantitative high throughput screen for small molecules that induce DNA re-replication in SW480 colon adenocarcinoma cells. actives 1.8% (n = 340,000). Potency, µM (top dose mostly 46.1 µM), for inactives: at the top dose re-replication activation, actives largely listed as activators. SW480 DNA re-replication, Hoechst DNA content imaging, 48 h. AID 624297, 2012; also: % of control where 0% means no effect; nearly all actives have a fitted effect of over 55% in size
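Hoechst fluorescence of nuclei (405 nm excitation, 500-530 nm emission) measured by plate-scanning imager after 48 hr compound exposure at 37 C; re-replication scored as increased number of nuclei with elevated intensity.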
KB-V1 cytotox: qHTS assay for MDR1-selective chemotherapeutics: Primary screen using the drug-selected MDR subline cells KB-V1; Potency, µM (doses to about 46.1 µM), usual class: cytotoxic; actives 3.4% (n = 400,000); KB-V1 MDR cells viability, CellTiter-Glo, 72 h; also: % is scaled to controls: 0 for no effect and ±100 for the full control effect; nearly all actives have a fitted effect of over 60% in size
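KB-V1 MDR subline cells in DMEM (phenol-red free, 10% FBS) exposed to compounds in qHTS concentration series for 72 h at 37 degrees C. Viability read by CellTiter-Glo luminescence; concentration-effect curves fitted after normalization and correction.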
MCF10A rerep: A quantitative high throughput screen for small molecules that induce DNA re-replication in MCF 10a normal breast cells | MCF 10A DNA re-replication, Hoechst nuclear intensity, 48 h | actives 2.9% (n = 350,000) | Potency, µM (doses to about 46.1 µM), for the others: at the highest dose activity, positive = re-replication, most hits filed as activators | AID 624296, 2012; also: % of control where 0% means no effect; nearly all actives have a fitted effect of over 50% in size
KB-3-1 cytotox: qHTS assay for MDR1-selective chemotherapeutics: Primary screen using the parental adenocarcinoma cell KB-3-1; KB-3-1 viability, CellTiter-Glo ATP luminescence, 72 h; Potency, µM (top dose mostly 46.1 µM), hits mostly cytotoxic; actives 1.4% (n = 400,000); AID 1347075, 2019; also: % is scaled to controls: 0 for no effect and ±100 for the full control effect; nearly all actives have a fitted effect of over 60% in size
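72 h, 37 °C compound treatment of KB-3-1 parental cells; CellTiter-Glo added, 10 min, luminescence read. Data corrected against DMSO-only plates and normalized before curve fitting.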
12-LOX inh: Primary qHTS assay for inhibitors of human arachidonate 12S-lipoxygenase (ALOX12): Round 2; Polyunsaturated fatty acid lipoxygenase ALOX12 (Homo sapiens), P18054; purified 12hLO, xylenol orange hydroperoxide absorbance; Potency, µM (top dose mostly 108 µM), inactives show at the top dose activity change, negative = inhibition, actives largely listed as inhibitors; actives 1.1% (n = 580,000); AID 1671190, 2021; also: % is scaled to controls: 0 for no effect and ±100 for the full control effect
Target sequence (P18054 whole entry, looked up): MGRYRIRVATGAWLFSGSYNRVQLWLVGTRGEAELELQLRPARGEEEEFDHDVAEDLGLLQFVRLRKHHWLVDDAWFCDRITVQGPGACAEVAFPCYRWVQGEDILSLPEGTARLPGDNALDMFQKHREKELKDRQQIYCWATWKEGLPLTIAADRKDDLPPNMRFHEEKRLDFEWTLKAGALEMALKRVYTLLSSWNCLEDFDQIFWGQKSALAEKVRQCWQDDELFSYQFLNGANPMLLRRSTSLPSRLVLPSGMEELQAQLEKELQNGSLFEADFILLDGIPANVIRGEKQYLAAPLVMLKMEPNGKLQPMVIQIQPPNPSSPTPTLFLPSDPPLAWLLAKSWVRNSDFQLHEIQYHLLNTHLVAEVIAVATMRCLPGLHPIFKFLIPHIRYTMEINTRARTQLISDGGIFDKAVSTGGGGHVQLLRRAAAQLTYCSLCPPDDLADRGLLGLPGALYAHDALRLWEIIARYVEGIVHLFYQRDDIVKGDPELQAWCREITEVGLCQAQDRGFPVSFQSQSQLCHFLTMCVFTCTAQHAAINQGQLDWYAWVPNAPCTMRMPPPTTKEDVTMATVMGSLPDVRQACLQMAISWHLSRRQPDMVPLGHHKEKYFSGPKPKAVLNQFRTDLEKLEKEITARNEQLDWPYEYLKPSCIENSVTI
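Purified human 12hLO (150 nM final) in 25 mM Hepes, 0.01% Triton X-100, pH 7.0 was preincubated 15 min at room temperature with compound. Then 40 uM arachidonic acid was added, 30 min. Hydroperoxide was read by Fe-XO absorbance ratio 573/405 nm.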
PINK1 expr mod: A Quantitative High throughput Screen to Identify Chemical Modulators of PINK1 Expression; actives 0.2% (n = 410,000); PINK1 immunofluorescence, high-content cytometry, 24 h; AID 624263, 2012; Potency, µM (series often up to 76.6 µM), for the others: at the highest dose activation (PINK1 increase), most hits filed as activators; active = well fitted activation curve with a large enough effect; inconclusive = small, poorly fitted or top-dose-only effect; cell line not stated here; also: % of control where 0% means no effect; nearly all actives have a fitted effect of over 65% in size
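PINK1 protein level read as immunofluorescence by microplate cytometer in a fixed, stained stable cell line after 24 h exposure to five compound concentrations, with CCCP as control.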
Active calls of the source: *; [ ] = dose if it differs, or a comment. Unless noted, calls follow the shape of the dose curve; as a rule, active = well fitted curve in the direction sought with a large enough effect; inconclusive = small, poorly fitted or top-dose-only effect, or another doubt; inactive = no such curve, though single readings can be large; an effect the other way counts as inactive or inconclusive. Potency is read from the fitted curve at half-maximal effect.

Screening O=C(Nc1ncc(Cc2ccccc2)s1)c1cccs1 returned SW480 rerep 1%, KB-V1 cytotox inconclusive, MCF10A rerep inconclusive, KB-3-1 cytotox inconclusive, 12-LOX inh 0% and PINK1 expr mod 0%.
For O=C1NC[C@H](CC2CCCCC2)N(CCc2cccc3ccccc23)C1=O the results were KB-V1 cytotox inconclusive, KB-3-1 cytotox inactive, 12-LOX inh -9% and PINK1 expr mod 8%.
`CNc1oc(-c2ccc(Cl)cc2)nc1P(=O)(c1ccccc1)c1ccccc1` gave SW480 rerep 15%, KB-V1 cytotox inconclusive, MCF10A rerep 16µM*, KB-3-1 cytotox inconclusive, 12-LOX inh inconclusive and PINK1 expr mod -7%.
`O=C(c1ccc(F)c(F)c1)N(C1CCCCC1)C1CCCCC1` gave 12-LOX inh -4%.
`Nc1ccc2nn(-c3ccc(F)cc3)nc2c1` gave SW480 rerep inconclusive, KB-V1 cytotox inactive, MCF10A rerep 18µM*, KB-3-1 cytotox inactive, 12-LOX inh -29% and PINK1 expr mod 1%.
Cc1ccc(NC(=O)Cc2ccccc2)cc1S(=O)(=O)N1CCOCC1 was read as SW480 rerep -3%, KB-V1 cytotox 23µM*, MCF10A rerep 4%, KB-3-1 cytotox inactive, 12-LOX inh 8% and PINK1 expr mod 0%.
Screening O=c1[nH]c(S)nc2sc3c(c12)CCCC3 returned SW480 rerep 0%, KB-V1 cytotox inactive, MCF10A rerep inconclusive, KB-3-1 cytotox inactive and PINK1 expr mod 0%.
For Cc1ccc(CNCCN(C)C)s1 the results were 12-LOX inh -21%.
Screening COc1ccccc1NC(=O)C(=O)Nc1ccccn1 returned SW480 rerep -1%, KB-V1 cytotox inactive, MCF10A rerep 21%, KB-3-1 cytotox inactive, 12-LOX inh 12% and PINK1 expr mod -3%[38.3 µM].
C(#Cc1ccccc1)CNC12CC3CC(CC(C3)C1)C2 was read as 12-LOX inh -22%.
Screening CCc1ccc(-c2csc(/C(C#N)=C/Nc3ccccc3CC)n2)cc1 returned 12-LOX inh -40%.
CC1CCN(C(C)C(=O)Nc2cc(S(=O)(=O)N3CCCCC3)ccc2Cl)CC1 (configuration not stated) was read as SW480 rerep 0%, KB-V1 cytotox 15µM*, MCF10A rerep 5%, KB-3-1 cytotox inconclusive, 12-LOX inh -29% and PINK1 expr mod 5%.
Screening O=S(=O)(c1cccc(Cl)c1)N1CCSc2ccccc21 returned SW480 rerep 115%, KB-V1 cytotox inactive, MCF10A rerep 45%, KB-3-1 cytotox inactive, 12-LOX inh -11% and PINK1 expr mod 5%.
`CCOC(=O)c1c(-c2ccccc2)csc1NC(=O)c1ccc(S(=O)(=O)N2CCOCC2)cc1` gave SW480 rerep inconclusive, KB-V1 cytotox inactive, MCF10A rerep 12µM*, KB-3-1 cytotox inactive, 12-LOX inh 7% and PINK1 expr mod 13%.
`CCCCNC(=O)C1CCN(c2nc(OC)nc(OC)n2)CC1` gave SW480 rerep -1%, KB-V1 cytotox 21µM*, MCF10A rerep 5%, KB-3-1 cytotox inactive, 12-LOX inh 3% and PINK1 expr mod -3%.
For Cc1n[nH]c(C)c1CCCCOc1ccccc1 the results were SW480 rerep -52%, KB-V1 cytotox inconclusive, MCF10A rerep -3%[9.22 µM], KB-3-1 cytotox inactive, 12-LOX inh -10% and PINK1 expr mod -1%.
`CCCc1cc2c(OC(=O)CC)c(-c3ccc(C(=O)OCC)o3)c(=O)oc2cc1OC` gave SW480 rerep inconclusive, KB-V1 cytotox inactive, MCF10A rerep 21µM*, KB-3-1 cytotox inactive, 12-LOX inh inconclusive and PINK1 expr mod 0%.
`O=C(CSc1ccc(-c2ccc(F)cc2)nn1)N1CCCCC1` gave SW480 rerep 6%, KB-V1 cytotox inactive, MCF10A rerep 17%, KB-3-1 cytotox inactive, 12-LOX inh 19% and PINK1 expr mod 19%[38.3 µM].
Screening C=CCOc1ccc(C(c2c(C(=O)O)[nH]c3ccccc23)c2c(C(=O)O)[nH]c3ccccc23)cc1 returned SW480 rerep -3%, KB-V1 cytotox inactive, MCF10A rerep inconclusive, KB-3-1 cytotox inactive, 12-LOX inh 28µM* and PINK1 expr mod 11%.
`COc1ccc(C2CC23N=C(c2ccccc2)OC3=O)cc1` (configuration not stated) gave SW480 rerep 5%, KB-V1 cytotox inactive, MCF10A rerep 16µM*, KB-3-1 cytotox inactive, 12-LOX inh 0% and PINK1 expr mod 2%.
C=CCC[C@@H](Cc1ccc(F)cc1)C(=O)OC[C@@H](Cc1c[nH]c2ccccc12)NC(=O)[C@H](CC=C)CC(=O)N[C@H](CO)Cc1ccccc1 was read as SW480 rerep -3%, KB-V1 cytotox inactive, MCF10A rerep 16µM*, KB-3-1 cytotox inconclusive, 12-LOX inh -36% and PINK1 expr mod 6%.
`COc1ccc2cc(C#N)c(SCC(=O)N3CC(=O)Nc4ccccc43)nc2c1` gave SW480 rerep inconclusive, KB-V1 cytotox inactive, MCF10A rerep 21µM*, KB-3-1 cytotox 7.3µM* and PINK1 expr mod inconclusive.
For COc1ccc(Cl)cc1NC(=O)CCC1CCCN(C(=O)c2ccoc2C)C1 (configuration not stated) the results were 12-LOX inh 19%.
O=[N+]([O-])c1ccccc1/C=N/N1CCN(c2ccccn2)CC1 was read as SW480 rerep -3%, KB-V1 cytotox 15µM*, MCF10A rerep 28%, KB-3-1 cytotox inactive, 12-LOX inh 15% and PINK1 expr mod 2%.
CNC(=S)NNC(=O)c1oc2nc(-c3ccccc3)cc(C)c2c1N was read as SW480 rerep 6.5µM*, KB-V1 cytotox inactive, MCF10A rerep 2.6µM*, KB-3-1 cytotox inactive, 12-LOX inh 14% and PINK1 expr mod 0%.
`CCn1nc(NC(=O)CC(C)C)c2cc3cccc(C)c3nc21` gave SW480 rerep 21µM*, KB-V1 cytotox inactive, MCF10A rerep 9.2µM*, KB-3-1 cytotox inactive, 12-LOX inh -9% and PINK1 expr mod 3%.
Cc1ccc(C(=O)N2CCC3(CC2)NC(=O)N(c2ccccc2Cl)N3)cc1C was read as 12-LOX inh 1.3µM*.
